MBNL1-CUG inh = inhibitors of human MBNL1 binding to CUG repeat RNA. Potency, µM (highest dose often 57.5 µM), for inactives: at the highest dose activity change, negative = inhibition, usual class: inhibitors. Q9NR56. TR-FRET MBNL1-His/biotin-(CUG)12 binding, 665/545 ratio. 280,000 tested, 0.036% active. AID 2675; active means well fitted inhibition curve with a large enough effect in the signal ratio, with a control signal flat, not every such curve was filed as active; inconclusive means small, poorly fitted or top-dose-only effect, or effect the other way, or a change in a side signal; inactive means no such curve, though single readings can be large or run the other way; the % refers to the signal ratio; further: potency means the concentration at half of the fitted maximal effect; on the % scale 0 is the no-effect control and ±100 the full control effect
Target sequence (Q9NR56 whole entry, looked up): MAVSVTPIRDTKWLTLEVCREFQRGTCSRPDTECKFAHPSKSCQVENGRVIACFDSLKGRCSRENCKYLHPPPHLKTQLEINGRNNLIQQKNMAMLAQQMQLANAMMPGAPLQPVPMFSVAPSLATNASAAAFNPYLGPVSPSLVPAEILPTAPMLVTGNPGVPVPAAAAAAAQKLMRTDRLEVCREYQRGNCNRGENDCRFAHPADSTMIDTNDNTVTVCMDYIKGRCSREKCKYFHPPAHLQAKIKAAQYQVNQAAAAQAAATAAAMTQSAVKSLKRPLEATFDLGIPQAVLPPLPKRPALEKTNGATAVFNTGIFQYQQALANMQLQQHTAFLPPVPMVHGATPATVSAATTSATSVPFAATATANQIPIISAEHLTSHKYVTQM
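Inhibition of protein-RNA binding appears as loss of TR-FRET between terbium anti-His antibody on MBNL1-His and streptavidin-XL665 on biotin-(CUG)12. Activity is normalized to buffer-only and uninhibited-complex controls.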
RORg inh = ROR gamma (mouse) transcription inhibition; 310,000 tested, 5.4% active; P51450; Potency, µM (top dose mostly 53.6 µM), for inactives: at the highest dose activity change, negative = inhibition, most hits filed as inhibitors; AID 2551; Drosophila S2 Gal4-RORgamma UAS-luciferase reporter, 20 h; further: potency means the concentration at half of the fitted maximal effect; on the % scale 0 is the no-effect control and ±100 the full control effect; nearly all actives have a fitted effect of over 60% in size
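Luminescence from a UAS-regulated Photinus luciferase reporter in stably transfected Drosophila Schneider cells is measured; decreased signal marks ROR gamma inhibition. Fusion expression is induced by 700 uM copper sulfate for 20 hr.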
CtBP-E1A inh = blocks the CtBP interaction with E1A. AlphaScreen GST-E1A/His-CtBP binding, 1536-well; active compounds read low. activity change, % (concentration not given with the values). 340,000 tested, 0.49% active; in the data active means activity change below about -65%; inconclusive means mostly about -30% to -63%; further: on the % scale 0 is the no-effect control and ±100 the full control effect
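GST-E1A and His-tagged CtBP (125 nM each as 5X stock) were preincubated with pin-transferred compound for 2 h at 37 °C in the dark, then glutathione donor and nickel acceptor beads were added for 1 h before AlphaScreen reading.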
CBFb-RUNX1 inh = blocks binding between human CBF-beta and RUNX1; Q01196+Q13951; AlphaScreen CBFb-His/RUNX1-biotin binding, biochemical; Potency, µM (top dose mostly 59.8 µM), inactives show top-dose activity, negative = inhibition, actives largely listed as inhibitors; 230,000 tested, under 10 active; AID 1477; further: % of control where 0% means no effect
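Room-temperature protein-protein interaction test with 30 nM each of His-tagged CBF-beta and biotinylated RUNX1, 15 min with compound, then 90 min with nickel plus streptavidin beads. Signal read in AlphaScreen mode.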
Six1-Eya2 inh = Six1/Eya2 interaction inhibition; AID 651725; 360,000 tested, 0.56% active; AlphaScreen GST-Six1/His-Eya2 binding, biochemical; active compounds read low; Q15475+O00167; activity change, % (test concentration not listed); in the data active means activity change below about -65%; inconclusive means mostly about -30% to -63%; further: on the % scale 0 is the no-effect control and ±100 the full control effect
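GST-Six1 + His-Eya2 (5X stock: 250/500 nM); Tris pH 8.0, 300 mM NaCl, 0.05% BSA, 0.02% Tween 20; GSH donor/Ni acceptor beads; 1 h 37 °C dark; AlphaScreen readout.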
VP16 counter = Gal4-VP16 reporter inhibition counter-screen. Drosophila S2 Gal4-VP16 UAS-luciferase, luminescence, 20 h. Potency, µM (highest dose often 53.6 µM), for inactives: at the highest dose activity, negative = inhibition, hits mostly inhibitors. 310,000 tested, 3.5% active;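 further: Gal4-VP16 expression switched on by copper sulfate through the metallothionein promoter; potency means the concentration at half of the fitted maximal effect; on the % scale 0 is the no-effect control and ±100 the full control effect; nearly all actives have a fitted effect of over 50% in size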
The depositor's hits bear a star; ? = inconclusive; nt = no result given; [ ] = another dose, or the depositor's remark. In the library only some 5.5% were active in any assay of this set; here they are far more common. Unless noted, the call rests on the fitted dose curve; in most records, active means well fitted curve in the direction sought with a large enough effect; inconclusive means small, poorly fitted or top-dose-only effect, or another doubt; inactive means no such curve, though single readings can be large; an effect the other way counts as inactive or inconclusive.

SMILES	MBNL1-CUG inh	RORg inh	CtBP-E1A inh	CBFb-RUNX1 inh	Six1-Eya2 inh	VP16 counter
COC(=O)CC1C(C)(C)C(O)C2CC3=C4C=C(OC)OC(c5ccoc5)[C@]4(C)CCC3[C@@]1(C)C2=O (some centres not stated)	nt	-3%	nt	20%	nt	-7%
Cc1ccc(C(=O)NC2CCC(C)CC2)o1 (configuration not stated)	nt	nt	-13	nt	3	nt
COc1ccc(C(C(=O)Nc2ccc(C(C)C)cc2)N(C)C(=O)c2ccc(=O)[nH]c2)cc1 (configuration not stated)	-3%	18µM*	-3	-3%	0	-2%
COc1ccc(N(C(C)C(=O)Nc2ccc(S(=O)(=O)N3CCCCC3)cc2)S(C)(=O)=O)cc1 (configuration not stated)	-4%	45%	-7	nt	-7	9%
CNC(=S)NCCN1CCOCC1	-12%	-3%	7	2%	5	-5%
CCOC(=O)c1c(-c2ccccc2)csc1NC(=O)CSc1nncs1	11%	28%	22	-7%	13	?
Clc1cccc(/C=N/Nc2ncnc3ccccc23)c1	20%	1.3µM*	-17	-13%	-16	4.5µM*
S=c1[nH]nc(-c2ccco2)n1/N=C/C=C/c1ccco1	?	7.1µM*	12	-20%	-26	10µM*
CC(C)CC(=O)NC(=S)N(Cc1ccccc1)Cc1ccccc1	-6%	3.2µM*	12	7%	3	6.3µM*
N#Cc1ccc(C(=O)Nc2nnc(-c3ccccn3)o2)cc1	-10%	1.3µM*	?	-26%	?	0.89µM*
NC(=S)NN=C1c2ccccc2-c2c(F)c(F)c(F)c(F)c21	nt	nt	3	nt	-24	nt
COc1ccc(C(CC(=O)N2CCCC(C)C2)c2c(O)cc(OC)cc2OC)cc1 (configuration not stated)	-6%	2µM*	-2	5%	-23	14%
O=C(Nc1cccc(Cl)c1)N(Cc1nc2ccccc2c(=O)[nH]1)C1CCCC1	-11%	14µM*	-3	2%	-2	?
COc1cccc(-c2nnc(NC(=O)c3cccc(F)c3)o2)c1	1%	0.32µM*	-6	2%	-10	0.79µM*
Cc1ccc(CCNS(=O)(=O)c2ccc3c(c2)N(C)CCO3)cc1	-5%	13%	-11	nt	-10	0%
COC(=O)Cn1cnc2scc(-c3ccc(C)cc3)c2c1=O	-7%	5%	3	nt	9	-1%
O=C(NC1CC1)C1CCN(C2CCN(C(=O)Cc3ccc4c(c3)OCO4)CC2)CC1	-6%	10µM*	8	-1%	8	-16%
C=C(C)CNC(=S)NNC(=O)CCn1c2ccc(Cl)cc2c2cc(Cl)ccc21	7%	0.63µM*	-15	-3%	-3	0.5µM*
COc1cc(C(=O)Nc2cccc(-c3nc4ccccc4o3)c2C)cc(OC)c1OC	-6%	-26%	-3	8%	4	0%
Nn1c(SCc2ccc(C(=O)O)cc2)nnc1-c1ccc(Cl)cc1Cl	-6%	9%	7	nt	-4	3%
CC(C)C(NC(=O)C12CC3CC(CC(C3)C1)C2)C(=O)NC1=NCCS1 (configuration not stated)	-1%	18µM*	nt	3%	nt	-4%
CCC(C)(C)C1CCC2(CC1)NC(=O)N(CC(=O)NC(C)CCc1ccccc1)C2=O (configuration not stated)	nt	nt	-18	nt	-1	nt
COc1cc([N+](=O)[O-])cc(/C=N/NC(=O)C(O)(c2ccccc2)c2ccccc2)c1O	?	0.35µM*	-82*	nt	?	0.89µM*
O=C(CS(=O)(=O)c1ccccc1)Nc1nnc(-c2cccs2)o1	nt	nt	7	nt	-21	nt
COc1ccc(-c2nc(C)c(C(C)=O)n2O)cc1	-4%	-5%	-2	-2%	3	-8%
O=C(O)c1cc(N2N=C(C(F)(F)F)/C(=C/C=C/c3ccco3)C2=O)ccc1Cl	?	7%	-11	2%	-78*	?
CS(=O)(=O)c1ccccc1-c1nnc(NC(=O)c2ccc(S(=O)(=O)N3CCCC3)cc2)o1	nt	nt	-19	nt	?	nt
